Screening data from PubChem.
uPA surface inh = blocks generation of uPA at the cell surface. cell surface uPA generation assay, qHTS. Potency, µM (doses to about 38.3 µM), inactives show top-dose activity change, negative = inhibition, most hits filed as inhibitors. 330,000 tested, 0.31% active. AID 540303; active = well fitted inhibition curve with a large enough effect; inconclusive = small, poorly fitted or top-dose-only effect; inactive = no such curve, though single readings can be large or run the other way; tested in mouse RAW 264.7 cells; note: potency is the fitted concentration of half-maximal effect; nearly all actives have a fitted effect of over 55% in size
DT40 TDP1 no CPT = qHTS for Inhibitors of human tyrosyl-DNA phosphodiesterase 1 (TDP1): qHTS in cells in absence of CPT | 420,000 tested, 15% active | AID 686978, 2013 | DT40 Tdp1-/- hTDP1 cells, no CPT, ATP luminescence, 48 h | Potency, µM (series often up to 46.2 µM), inactives show at the highest dose activity change, negative = growth inhibition, most hits filed as inhibitors; note: potency is the fitted concentration of half-maximal effect; nearly all actives have a fitted effect of over 55% in size
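Growth of hTDP1-complemented DT40 Tdp1-knockout cells is measured by ATP luminescence after at least 48 hr compound exposure at 37 °C, with DMSO substituting for the 20 nM CPT used in the parallel screen.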
HT1080NT lethal = kills 2HG-producing HT-1080-NT fibrosarcoma cells. Potency, µM (top dose mostly 46.1 µM), without a hit: top-dose activity, negative = less viability, actives largely listed as cytotoxic. AID 686970. HT-1080-NT fibrosarcoma viability, CellTiter-Glo ATP luminescence, 48 h. 360,000 tested, 1.6% active;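 note: NT is the 2HG producing partner of a matched IDH1 knockdown line; potency is the fitted concentration of half-maximal effect; 0% = DMSO-treated cells and -100% = media-only wells without cells; nearly all actives have a fitted effect of over 55% in size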
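Toxicity toward the 2HG-producing NT line was scored as %Activity, normalised to DMSO and no-cell wells, from CellTiter-Glo luminescence after 48 hours' treatment.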
IL-1B inflam inh = inhibitors of inflammasome signaling (IL-1 beta secretion); activity change, % at 57.5 µM; THP-1 LPS/ATP IL-1B secretion, AlphaLISA, 16 h; stronger effect = lower value; 360,000 tested, 4.7% active; in the data active = activity change below about -50%; inconclusive = mostly about -30% to -49%
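THP-1 cells pretreated 1 hr with compounds (up to 57.5 uM final), then stimulated with LPS (250 ng/mL final) plus ATP (1.25 mM final); secreted IL-1B measured by AlphaLISA after 16 hr, decreased signal indicating inhibition.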
HT1080 IDH1KD tx = HT-1080 IDH1 knockdown cell toxicity (counter line) | HT-1080 IDH1 knockdown viability, ATP luminescence, 48 h | Potency, µM (top dose mostly 46.1 µM), inactives show top-dose activity, negative = toxicity, hits mostly cytotoxic | 360,000 tested, 2% active;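 note: potency is the fitted concentration of half-maximal effect; 0% = DMSO wells and -100% = cell-free medium wells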
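% activity derives from luminescence (CellTiter-Glo), normalised to DMSO and no-cell wells. HT-1080-IDH1KD cells, 750/well, had 48 h compound exposure at 37 °C.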
TDP1 cell CPT = growth inhibition of DT40 Tdp1-/-;hTDP1 cells with camptothecin (screen for TDP1 inhibitors); chicken DT40 Tdp1-/-;hTDP1 cells + 20 nM CPT, ATP luminescence, 48 h; Potency, µM (doses to about 46.2 µM), inactives show top-dose activity change, negative = growth inhibition, most hits filed as inhibitors; 420,000 tested, 12% active; AID 686979; note: potency is the fitted concentration of half-maximal effect; nearly all actives have a fitted effect of over 55% in size
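Cell growth measured by CellTiter-Glo luminescence after a minimum 48 h, 37 C compound exposure with 20 nM CPT in Tdp1-knockout DT40 cells stably expressing hTDP1, seeded 400/well; qHTS titration format.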
* hit, by the source's call; ? = inconclusive; . = no result shown; [ ] = dose if it differs, or a comment. In the library only some 19% were active in any assay of this set; here they are far more common. Unless noted, calls come from the whole dose curve; as a rule, active = well fitted curve in the direction sought with a large enough effect; inconclusive = small, poorly fitted or top-dose-only effect, or another doubt; inactive = no such curve, though single readings can be large; an effect the other way counts as inactive or inconclusive. Unless noted, % is set by controls: 0 for no effect and ±100 for the full control effect.

SMILES | uPA surface inh | DT40 TDP1 no CPT | HT1080NT lethal | IL-1B inflam inh | HT1080 IDH1KD tx | TDP1 cell CPT
CCc1nc2cc(C(=O)NC3CCS(=O)(=O)C3)cc(NC(=O)c3ccccc3OC)c2n1C (centres undefined) | . | -7.8% | . | . | . | -3.1%
Cc1cc(C(=O)NC(C)C2CCCO2)c(C)o1 (centres undefined) | 27.8% | -1.7% | 16.0% | -5.4 | -0.2% | -1.4%
COc1cc(CN(C(=O)COc2ccc(Cl)c(C)c2)c2ccccn2)cc(OC)c1OC | . | 10.3µM* | . | . | . | 11.6µM*
CN(C)c1ccc(C=NC2CCc3ccccc32)cc1 (centres undefined) | . | -19.6% | . | . | . | -1.1%
C=CCn1c(C)c(C(C)=O)c(N2CCN(C(c3ccccc3)c3ccccc3)CC2)nc1=S | -0.2% | 23.1µM* | 0.0% | -2.1 | 2.1% | ?
COc1ccc(NC(=O)/C(C#N)=C/c2ccc(-c3ccccc3C(=O)O)o2)cc1 | -4.0% | -1.9% | 1.4% | -2.5 | 5.1% | 6.5%
Fc1ccccc1N1CCN(C2CCN(Cc3c[nH]c4ccccc34)CC2)CC1 | 5.5% | ? | 7.0% | 4.2 | -6.4% | 16.4µM*
Cc1cccc(C(=O)N2CCNC(=O)C2CC(=O)Nc2cccc(Cl)c2)c1 (centres undefined) | -0.9% | 2.4% | 0.0% | ? | 4.5% | 2.2%
C=C1CCc2c([nH]c3ccc(OCC(C)C)cc23)C1=O | -13.6% | 0.92µM* | 7.31µM* | -98.8* | 13µM* | 0.82µM*
Cc1ccc(-c2nn(-c3ccccc3)cc2C=O)o1 | -13.2% | ? | ? | -15.5 | 18.4µM* | ?
CCc1ccccc1NC(=O)CC(C)n1nc(C)cc1C (centres undefined) | . | -13.9% | . | . | . | -2.9%
COc1ccc(S(=O)(=O)N(C)C[C@H]2Oc3ncc(Br)cc3C(=O)N([C@@H](C)CO)C[C@@H]2C)cc1 | . | 11.6µM* | -12.7% | 28.5 | 11.4% | ?
O=C(Nc1ccc(CN2CCOCC2)cc1)c1ccc(N2CCCC2)c([N+](=O)[O-])c1 | -4.1% | ? | 1.3% | -72.1* | 1.4% | ?
O=C(CC1Nc2cccc3cccc(c23)NC1=O)Nc1ccccc1 (centres undefined) | 2.1% | 25.9µM* | -5.4% | -62.6* | -4.9% | ?
O=C(N/N=C/C=C/c1ccc2c(c1)OCO2)C(O)c1ccccc1 (centres undefined) | 7.9% | -5.5% | -5.0% | -1.7 | -1.7% | -0.4%
Cn1c(=O)c2c(nc3n(-c4ccc(O)cc4)c(-c4ccc(Br)cc4)cn23)n(C)c1=O | . | -6.1% | . | . | . | -10.6%
NC1=CC(=O)C(=O)c2ccccc21 | -6.1% | 16.4µM* | -15.7% | ? | -20.3% | 23.1µM*
O=C(c1ccco1)N1CCN(c2ccc([N+](=O)[O-])cn2)CC1 | -20.9% | -4.6% | 2.0% | -12.4 | -6.9% | ?
O=C(Nc1ccc(Cl)cn1)c1ccccc1[N+](=O)[O-] | -14.3% | ? | ? | 16.9 | 18.4µM* | ?
CC(=O)N1c2ccc(S(=O)(=O)N3CCCC3C(=O)NCc3ccc(Cl)cc3)cc2CC1C (centres undefined) | -4.4% | ? | -8.3% | -7.5 | -13.2% | 20.6µM*
CCc1nc2c(OCc3ccc(Cl)cc3)cccn2c1N(C)C(=O)c1ccc2c(c1)OCO2 | . | ? | -21.6% | -6.4 | -14.1% | ?
COc1ccc(C(=O)NCC2Cc3c(F)ccc(-c4nc(C)cnc4C)c3O2)cc1F (centres undefined) | . | -24.8% | . | . | . | -2.2%[9.04 µM]
CC(C)CCNC(=O)NC(=O)COC(=O)CNC(=O)C1CCCCC1 | -1.3% | -3.8% | 16.6% | 47.3 | 10.7% | ?
C[C@H](CO)N1C[C@H](C)[C@@H](CN(C)S(=O)(=O)c2ccc(F)cc2)Oc2ccc(NC(=O)Nc3ccccc3)cc2C1=O | 2.9% | 14.6µM* | 0.4% | 0.0 | -9.7% | ?
C[C@H](CO)N1C[C@H](C)[C@@H](CN(C)S(=O)(=O)c2ccccc2)OCCCC[C@H](C)Oc2ccc(NC(=O)CCC(F)(F)F)cc2C1=O | . | ? | 8.2% | 8.3 | 11.0% | ?
